Data on 13 molecules can be found in ChEMBL document CHEMBL3433997, “St. Jude Leishmania screening dataset” (2016).

One may read the inhibition as the relative decrease from the control value, in per cent.

Holding throughout (assay type): functional
In assay [1] the target is Solute carrier family 2, facilitated glucose transporter member 1 (Homo sapiens) (UniProt P11166). The experiment in a line: ST_JUDE_LEISH: Cytotoxicity at 2uM final concentration against transgenic Leishmania Mexicana promastigotes LmGLUT1 that are glucose transport deficient and complemented with the human glucose transporter GLUT1. Activity is measured by DNA content using SYBR green in vitro.
Sequence of Solute carrier family 2, facilitated glucose transporter member 1 (Homo sapiens) (P11166 whole entry): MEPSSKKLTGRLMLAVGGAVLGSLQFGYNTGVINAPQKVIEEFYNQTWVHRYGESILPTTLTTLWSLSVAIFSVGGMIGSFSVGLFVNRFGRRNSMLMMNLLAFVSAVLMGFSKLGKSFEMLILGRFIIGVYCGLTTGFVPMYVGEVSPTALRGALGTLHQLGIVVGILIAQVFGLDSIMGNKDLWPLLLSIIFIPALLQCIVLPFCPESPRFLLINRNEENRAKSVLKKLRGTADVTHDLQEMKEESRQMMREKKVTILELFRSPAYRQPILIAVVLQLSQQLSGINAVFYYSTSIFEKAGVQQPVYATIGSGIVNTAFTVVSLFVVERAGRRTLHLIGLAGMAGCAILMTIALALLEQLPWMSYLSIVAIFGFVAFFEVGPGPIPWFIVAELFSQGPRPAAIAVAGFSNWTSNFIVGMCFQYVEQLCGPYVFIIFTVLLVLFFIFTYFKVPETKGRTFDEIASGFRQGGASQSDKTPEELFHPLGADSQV

Assay [2] addresses Hexose transporter 1 (Plasmodium falciparum) (UniProt O97467). Briefly: ST_JUDE_LEISH: Cytotoxicity at 2uM final concentration against transgenic Leishmania Mexicana promastigotes LmPfHT that are glucose transport deficient and complemented with the Plasmodium falciparum hexose transporter. Activity is measured by DNA content using SYBR green in vitro.
Assay [3] deals with Glucose transporter (Leishmania mexicana) (UniProt O61059). The experiment in a line: ST_JUDE_LEISH: Cytotoxicity at 2uM final concentration against transgenic Leishmania Mexicana promastigotes LmGT2 that are glucose transport deficient and complemented with the L. Mexicana glucose transporter 2. Activity is measured by DNA content using SYBR green in vitro.

For the molecule `Cc1cc(C)cc(N2C(N)=NC(N)=NC2(C)C)c1`, the inhibition in assay [1] turned out to be 7.13%; in assay [2] it was 5.93%; in assay [3], 5.97%.
On to `C=C[C@H]1CN(CCCCCCC)CC[C@H]1CCNc1ccnc2ccc(OC)cc12`, for which the inhibition was -2.18% in assay [1], 3.68% in assay [2] and -1.48% in assay [3].
Taken in the same sequence, the figures for `Cc1cc(C=C2SC(=Nc3ccccc3)N(C3CCCC3)C2=O)c(C)n1-c1ccc(Cl)cc1` were 0.96%, 0.85% and 1.29%.
As to `CCCOc1ccc(C=C(CC(=O)O)c2nc3ccccc3s2)cc1OCC`, the inhibition in assay [1] was 2.27%; in assay [2], 2.53%; in assay [3], -7.54%.
As for `CNCCNCc1ccc(-c2ccc(-c3nc4cc(F)ccc4[nH]3)s2)cc1`, the figures for the inhibition in assay [1], in assay [2] and in assay [3] were 9.52%, 7.79% and 8.77%, respectively.
On the same counts, the results for `Oc1ccc(Br)cc1-c1nc2ccc(Cl)cc2nc1-c1cc(Br)ccc1O` are 1.9%, 1.4% and 2.66%.
On to `c1ccc2[nH]c(-c3ccc(-c4ccc(CNCC5CCCO5)cc4)s3)nc2c1` (centres undefined), for which the figures for the inhibition in assay [1], in assay [2] and in assay [3] were 5.5%, 4.61% and 5.42%, respectively.
On the same counts, the results for `Cc1c(-c2cccc(NC(=O)C(C)(C)Oc3ccc(Cl)cc3)c2)nc2ncccn12` are -0.94%, -1.86% and -3.03%.
Taken in the same sequence, the figures for `COc1ccccc1NC(=O)Nc1ccc(-c2cccc(-c3nc4ccccc4[nH]3)c2)cc1` were 3%, 2% and 3.27%.
Taken in the same sequence, the figures for `O=C(NCc1ccccc1)c1ccc(C(=O)NCC2CNCCO2)cc1` (centres undefined) were 5.08%, 6.24% and 9.54%.
`Cc1cccc(Cl)c1Nc1nnc(-c2cccc(C(=O)NC[C@@H]3CC[C@H]4C[C@@H]3C4(C)C)c2)o1`: the values for the inhibition in assay [1], in assay [2] and in assay [3] were 10.6%, 8.97% and 6.65%, respectively.
Taken in the same sequence, the figures for `COc1ccc(CN(C)CCOc2ccc(NC(=O)c3cccc4c(=O)cc(-c5ccccc5)[nH]c34)cc2)cc1OC` were 0.9%, 0.96% and 1.24%.
Take `O=C(Nc1nc(-c2cc(F)ccc2F)cs1)c1cncc(Br)c1`: the inhibition in assay [1] amounted to 4.6%; in assay [2], 1.79%; in assay [3], 1.42%.
